These results are taken from PubChem BioAssay (NCI).

About 83,000 compounds went through this panel and 20% of them were active in at least one assay; those are over-represented in the sample as a whole.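 For each line, cells grew in 96-well plates with the test compound present at a single concentration for 48 hours.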 Activity calls are given as the source filed them. Rule for the calls: active = growth percent below 10; inactive = the rest.

The subject of one experiment is MDA-MB-435 melanoma. Put plainly: NCI-60 one-dose screen, 48 h (100 = growth as untreated, 0 = no growth, -100 = all killed). The following applies: 10 µM unless noted.
`CS(=O)(=O)Cc1cnc(C2OCCO2)s1`: the growth was 109% (inactive).
`COc1ccc(Nc2ncc(C(N)=O)c(NCCCNC(=O)C3CCC3)n2)cc1`: the growth was 84% (inactive).
Same read-out and setting: as for `N#C/C(=C\c1ccc(-c2ccc(Cl)cc2)o1)c1ccc(Cl)cc1`, the figure is 85.1% (inactive).
For `COc1cc(C(=O)/C=C/c2c(-c3cccs3)nc3ccccn23)cc(OC)c1OC`, the growth was 11% (inactive).
Consider `Fc1ccc(CNc2c3ccccc3nc3ccccc23)cc1`, for which the growth was 34.8% (inactive).
On the same count and under the same terms, next, `COc1cc(Nc2c3ccc(Cl)cc3nc3ccc(OC)cc23)c2ncccc2c1`: 65.6% (inactive).
With `COc1cc(C2Cc3ncccc3-c3[nH]c(=O)c4cccnc4c32)cc(OC)c1OC` (stereo not given), the growth was -50.3% (active).
In the case of `CCc1ccc(CCC(=O)Nc2ncc(Cc3ccc(Cl)cc3)s2)o1`, the growth was -64.3% (active).
Still for that read-out and setting: as for `N#Cc1c(-c2ccccc2)nc2c(c(-c3ccccc3)nn2-c2ccccc2)c1-c1ccc(N2CCOCC2)cc1`, the figure is 90.5% (inactive); as for `COc1ccc(NC(=O)c2ccc(C(=O)Nc3ccc(OC)cc3OC)cc2)c(OC)c1`, 93.3% (inactive).
For `CCN=C1C=CC(=C(c2ccc(N(C)C)cc2)c2ccc(N(C)C)cc2)c2ccccc21`, the growth is -35.2% (active).

The test system of a further experiment is SW-620 colon. The experiment is described as above. The following applies: 10 µM unless noted.
`CC(C)(CO)N(CCO)CCO`: the growth was 111% (inactive).
In the case of `COc1cc2cc(Oc3ccc(NC(=O)Nc4ccccc4)cc3)c(C)nc2cc1OCCN1CCCCC1`, the growth is 70.3% (inactive).
As to `CN1CCN(CCCOC(=O)c2c3c(n4ccccc24)C(=O)c2ncccc2C3=O)CC1`, the growth is -57.2% (active).
The same measure, in the same setting: next, `Cc1ccc2[nH]c(-c3ccc(S(C)(=O)=O)cc3)c(/C=N/N=C(N)N)c2c1`: 36.4% (inactive); `COc1ccc(C/C(C)=C(\c2ccc(O)cc2)c2ccc(OCCN3CCCC3)cc2)cc1`: 104% (inactive); `CC1(C)C2CC=C(/C=N/NC(=O)C3CCC(=O)N3)C1C2` (stereo not given): 104% (inactive).
As for `COc1ccc2cc(-c3ccc(-c4ccc(C(=N)N)s4)s3)ccc2c1`, the growth is -64.3% (active).
On the same count and under the same terms, next, `Cc1nc2sc(C(=O)Nc3ccccc3)c(N)c2cc1C(=O)/C=C/c1ccccc1`: -37.6% (active); `O=C1/C(=C/c2ccc(C(F)(F)F)cc2)COc2ccc(O)cc21`: 1.98% (active).
Same read-out and setting: as for `Oc1c(CN2CCCC2)cc(COCc2ccccc2)c2cccnc12`, the figure is 22.3% (inactive); as for `CCCCCCCC/C=C\CCCCCCCCOc1ccccc1CC(=O)NCC[N+]1(C)CCCCC1`, 61.1% (inactive); as for `O=C1Nc2ccc(F)cc2/C1=C\c1nc(-c2ccccc2F)n2ccccc12`, 44.9% (inactive).
On the same count and under the same terms, next, `CN(C)Cc1ccc(C(=O)Nc2ccc3ncnc(Nc4ccc(Oc5cccc(F)c5)c(Cl)c4)c3c2)cc1`: -73.1% (active).
As for `CCNC(=O)Oc1ccc(/C(=C(/C)Cc2ccc(OC)cc2)c2ccc(OCCN3CCCC3)cc2)cc1`, the growth was 81.4% (inactive).
The same measure, in the same setting: next, `Cc1cscc(C)c1=S`: 50.5% (inactive).
Still for that read-out and setting: next, `COC(=O)c1c2c(n3ccc(C)cc13)C(=O)c1ccccc1C2=O`: 54.3% (inactive); `COc1cc2nc(Nc3cccc(F)c3)nc(Nc3cc(C)[nH]n3)c2cc1OC`: -58.9% [20 µM] (active).
Still for that read-out and setting: as for `CC1=CCC[C@@H]2C1(C)CC[C@H](C)[C@@]2(C)CC1=CC(=O)C(SC(C)(C)C)=CC1=O` (stereo not given in full), the figure is 78.9% (inactive); as for `O=C(/C=C/c1cccc(Cl)c1)c1cccc(OCCCCOc2cccc(C(=O)/C=C/c3cccc(Cl)c3)c2)c1`, 75.1% (inactive).
Turning to `CCCNc1nc2ccccc2c2c(=O)c3cccc(Cl)c3sc12`, the growth is 97.8% (inactive).
The same measure, in the same setting: next, `COc1cccc(Nc2ccnc3[nH]c4ccc([N+](=O)[O-])cc4c23)c1`: 56.5% (inactive).
Same read-out and setting: as for `CCOC(=O)CSc1nc2sc3c(c2c(=O)n1-c1ccc([N+](=O)[O-])cc1)CCCCC3`, the figure is 81.3% (inactive).
For `Clc1nccc2c(-c3csc(-c4c[nH]c5ccccc45)n3)c[nH]c12`, the growth was 7.87% (active).
Regarding `COc1ccc2c(c1)c(-c1nc(-c3cn(C)c4ncccc34)cs1)cn2CCO`, the growth is 93.6% (inactive).
In the case of `CS(=O)(=O)Cc1cnc(C2OCCO2)s1`, the growth is 113% (inactive).
For `COc1ccc(Nc2ncc(C(N)=O)c(NCCCNC(=O)C3CCC3)n2)cc1`, the growth was 50.9% (inactive).
On the same count and under the same terms, next, `N#C/C(=C\c1ccc(-c2ccc(Cl)cc2)o1)c1ccc(Cl)cc1`: 66.2% (inactive); `COc1cc(C(=O)/C=C/c2c(-c3cccs3)nc3ccccn23)cc(OC)c1OC`: 4.78% (active); `Fc1ccc(CNc2c3ccccc3nc3ccccc23)cc1`: 22.8% (inactive).
